Structures are written as SMILES. Several values for one entry are separate records, joined by “and”; a condition that tells them apart may be missing. Equal values may be shown once. This is part of a sample that, as a whole, favours compounds with a hit. Of some 83,000 tested, about 20% had one in any assay.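 Compound tested at a single concentration for 48 hours in 96-well plates; a percent growth value below 10 was scored as active.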 A number with no mark means an inactive call. Activity calls are given as the source filed them.

We go through 14 compounds from PubChem BioAssay (NCI).

The first experiment relates to SW-620 colon. Nature of the experiment: NCI-60 one-dose screen, 48 h (100 = growth as untreated, 0 = no growth, -100 = all killed). Particulars: 10 µM unless noted.
With `Cc1nc2sc(C(=O)Nc3cccc4ncccc34)c(N)c2cc1C(C)O` (centres undefined), the growth was 59.2%.
On the same count and under the same terms, under `N=C(N)c1ccc(-c2ccc(-c3ccc(F)cc3)s2)nc1` stands 26%.
On the same count and under the same terms, the value for `CN(C)CCCn1c2nc(=O)[nH]c(=O)c-2nc2cc(Cl)c(Cl)cc21` was 13.6%; that for `Brc1ccc(/C=C(/C2=NCCN2)n2ccc3ccccc32)cc1` was 71.8%.
On the same count and under the same terms, the value for `CCOC(=O)c1c(-c2ccc(OC)cc2)c(C#N)c2c(C#N)c(N)nn2c1N` was 26.9%; that for `COc1ccc(S(=O)(=O)Nc2cc(Sc3cccc4cccnc34)c(O)c3ccccc23)cc1` was -59.2% (active).

The next experiment has as its system MCF7 breast. The experiment is described as above. Particulars: 10 µM unless noted.
Consider `NC1=CC(=O)c2cccnc2C1=O`, for which the growth is -55.5% (active).
Still for that read-out and setting: the value for `Cn1c(=O)c2c(nc(Nc3cc(=O)[nH]c(=O)[nH]3)n2Cc2ccccc2)n(C)c1=O` was 95.5%; that for `O=C(c1ccc(Nc2nccc(NCCCNc3ccnc4cc(Cl)ccc34)n2)cc1)N1CCCCC1` was 23.1%; that for `COc1c(NC=O)c2c(c([N+](=O)[O-])c1OC)C(=O)OC2` was 97.2% and 89.6%.
The same measure, in the same setting: the value for `COc1ccc(Cl)cc1Nc1nc(C(F)(F)F)ccc1C(=O)N/N=C/c1ccc(N(C)C)cc1` was 218%; that for `CC1=C2[C@@H](CC1)[C@]1(C)O[C@@](C3CC3)(C[C@H]1OC(=O)CO)[C@H]2OC(=O)/C=C/c1ccccc1` was 96.4%.
With `CC/C=C\C/C=C\C[C@H](O)C/C=C1/C(=O)C=C[C@@H]1C/C=C\CCCC(=O)OC`, the growth was 2.32% (active).
On the same count and under the same terms, the value for `Cc1[nH]c(C(=O)Nc2nc3ccc(NC(=O)CCN)cc3s2)c(Cl)c1Cl` was 52.3%.
